The source made the active and inactive calls.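 Rule for the calls, unless noted: active = visual image review flags a hit and inhibition of aggregation exceeds 20%; inconclusive = visual hit but inhibition at or below 20%; inactive = no hit on visual image review.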
What was measured:
[1] = inhibitors of TNFa-induced NFkB p65 translocation, primary screen, imaging, HUVEC, MLSMR starter and 10KST1 sets (AID 438;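 active = inhibition above 20% together with a positive visual image hit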;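 note: compound added about 3h40 before a 20 min TNFalpha stimulation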;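 for inhibition: signal is the nuclear over cytoplasmic p65 intensity ratio per well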); conditions: HUVEC TNFa-induced p65 nuclear translocation; cell count: measured here: nuclei count (cytotoxicity indicator), at 2.08 µM; inhibition: at 2 µM, stronger effect = higher value, 0% TNFa-plus-vehicle, 100% no-TNFa wells
[2] = inhibitors of mutant huntingtin aggregation, primary screen, imaging, exon1htt(103Q)mCFP cells, high-content imaging (AID 483); conditions: exon1htt(103Q)mCFP cell line, aggregate imaging, at 2 µM; inhibition of aggregation: stronger effect = higher value; nuclei count: measured here: cell count, toxicity;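 note: compound exposure lasted 3 days before fixation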;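 for nuclei count: percent of the per-plate median nuclei count of sample wells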
[3] = inhibitors of E-selectin induction by TNFa, primary screen, imaging, HUVEC, immunofluorescence, MLSMR starter and 10KST1 sets (AID 487;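 active = visually confirmed hit in the image check and inhibition above 20%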;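 for inhibition: signal is fraction of cell area covered by stained E-selectin grains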;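 for nuclei count: 100% = median nuclei count of all wells on the same plate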); conditions: HUVEC TNFalpha-induced E-selectin immunofluorescence imaging, at 2 µM; inhibition: stronger effect = higher value; nuclei count: measured here: cell number, toxicity
[4] = molecular target: Voltage-gated potassium channel subunit beta-2 (Rattus norvegicus) (UniProt P62483); test: KvBeta enzyme negative modulators, primary screen, biochemical, NADPH fluorescence (AID 622;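 active = fluorescence slope higher than the sample average by over 3 SD, cut at about -0.22 in these data, passing the limit was not always enough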;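 note: slope of raw intensity against log time taken from 70 to 1610 s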); conditions: recombinant KvBeta, 4-cyanobenzaldehyde reduction, at 10 µM, stronger effect = higher value
[5] = molecular target: Voltage-gated potassium channel subunit beta-2 (Rattus norvegicus) (UniProt P62483); test: KvBeta positive modulators, primary screen, biochemical, NADPH fluorescence (AID 623;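 active = NADPH fluorescence slope more negative than the mean of all samples by about 3 SD, 99.7% confidence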;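 note: fluorescence intensity change per second fitted from 20 to 320 s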); conditions: Recombinant KvBeta, NADPH fluorescence decrease slope, 10 min; at 10 µM; stronger effect = lower value
[6] = molecular target: Alpha-2C adrenergic receptor (Homo sapiens) (UniProt P18825); test: modulators of alpha2C/GIRK thallium flux, primary screen, cell-based, HEK293 alpha2C/GIRK1/2 (AID 624;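 active = fluorescence slope after compound addition differing from the mean of all screened samples at 99.7% confidence, in either direction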;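 note: slope of fluorescence ratio to pre-addition baseline per second over 15 to 24 s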); conditions: thallium flux BTC fluorescence, at 10 µM, actives lie on both sides
[7] = inhibitors of Sendai virus-induced IRF3 signaling, primary screen, TLR/RLR signaling modifier project, cell-based, Sendai virus stimulus, luciferase, 10K MLSCN set (AID 602276;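 active = inhibition at or above 50% at 10 µM; inactive = inhibition below 50%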;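 note: firefly luciferase from ISG56 promoter only with Renilla not read in this screen; 0% = Sendai virus plus DMSO and 100% = medium plus DMSO without virus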); conditions: HEK293 RL24 IRF3 luciferase reporter, at 10 µM, stronger effect = higher value
[8] = inhibitors of poly I:C-induced TLR3 signaling, primary screen, cell-based, poly I:C stimulus, luciferase, 10K MLSCN set (AID 602277;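 active = inhibition of the reporter signal at or above 50%; inactive = inhibition below 50%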); conditions: HEK293-TLR3 RL24 IRF3 luciferase reporter, at 10 µM, stronger effect = higher value

Chain of Alpha-2C adrenergic receptor (Homo sapiens) (P18825 whole entry, looked up): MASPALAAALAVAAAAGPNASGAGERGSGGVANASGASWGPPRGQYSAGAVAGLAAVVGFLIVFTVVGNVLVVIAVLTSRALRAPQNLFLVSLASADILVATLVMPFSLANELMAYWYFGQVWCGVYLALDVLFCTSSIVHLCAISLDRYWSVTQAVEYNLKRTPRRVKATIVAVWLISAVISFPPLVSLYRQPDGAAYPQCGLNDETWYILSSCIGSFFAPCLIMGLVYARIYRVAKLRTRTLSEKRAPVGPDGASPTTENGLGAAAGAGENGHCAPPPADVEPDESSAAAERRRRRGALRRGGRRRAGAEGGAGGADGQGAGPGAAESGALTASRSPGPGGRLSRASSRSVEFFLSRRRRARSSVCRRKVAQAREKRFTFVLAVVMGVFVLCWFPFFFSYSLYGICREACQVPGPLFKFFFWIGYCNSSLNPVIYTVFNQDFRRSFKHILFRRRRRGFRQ
Chain of Voltage-gated potassium channel subunit beta-2 (Rattus norvegicus) (P62483 whole entry, looked up): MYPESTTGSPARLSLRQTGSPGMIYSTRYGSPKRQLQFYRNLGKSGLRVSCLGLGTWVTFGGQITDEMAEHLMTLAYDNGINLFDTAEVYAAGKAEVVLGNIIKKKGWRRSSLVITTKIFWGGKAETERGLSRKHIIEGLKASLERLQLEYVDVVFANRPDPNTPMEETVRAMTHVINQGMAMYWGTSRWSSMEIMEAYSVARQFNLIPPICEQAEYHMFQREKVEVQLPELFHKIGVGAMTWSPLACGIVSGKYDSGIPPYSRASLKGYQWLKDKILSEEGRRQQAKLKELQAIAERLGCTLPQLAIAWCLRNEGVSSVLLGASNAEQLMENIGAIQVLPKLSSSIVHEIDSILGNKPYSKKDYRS

Row | SMILES | cell count [1] | inhibition [1] | inhibition of aggregation [2] | nuclei count [2] [%] | inhibition [3] | nuclei count [3] [%] | fluorescence slope [4] | NADPH fluorescence slope [5] | slope [6] | inhibition [7] | inhibition [8]
1 | O=C1c2ccccc2C(=O)N1CCCCN1CCN(CCCCN2C(=O)c3ccccc3C2=O)CC1 | 401 | -3.5% (inactive) | 17.2% (inactive) | 2.4 | -22.5% (inactive) | 86.8 | -0.408 (inactive) | -3.8e-05 (inactive) | 0.00409 (inactive) | 14.1% (inactive) | 10.6% (inactive)
2 | CCC(C)(C(=O)NC1CCCC1)N(Cc1cccs1)C(C)=O (stereo unspecified) | 472 | 6.2% (inactive) | -9.4% (inactive) | 115 | -15% (inactive) | 93.8 | -0.491 (inactive) | -1.6e-05 (inactive) | 0.00646 (inactive) | 14.8% (inactive) | 24.4% (inactive)
3 | O=C(C1CCCN(S(=O)(=O)c2cnc[nH]2)C1)N1CC(=O)N(CCc2ccccc2)C(=O)C1 (stereo unspecified) | 545 | 3.4% (inactive) | -13.8% (inactive) | 109 | -124% (inactive) | 147 | -0.573 (inactive) | 8.9e-06 (inactive) | 0.0066 (inactive) | 9.42% (inactive) | 20.7% (inactive)
4 | COCCOC(=O)c1c(C)oc2ccc(NS(=O)(=O)c3ccc(F)cc3)cc12 | 381 | 2.5% (inactive) | 4.7% (inactive) | 123 | 30.2% (inactive) | 93 | -0.613 (inactive) | 2.2e-06 (inactive) | 0.00626 (inactive) | 14.6% (inactive) | 25.3% (inactive)
5 | COC(=O)CSC1=C(C#N)C(c2ccccc2)CC(=O)N1 (stereo unspecified) | 317 | 1.5% (inactive) | -2.2% (inactive) | 89.5 | 7.2% (inactive) | 86.9 | -0.372 (inactive) | -1.7e-05 (inactive) | 0.00515 (inactive) | 25.3% (inactive) | 21.9% (inactive)
6 | CCOC(=O)c1[nH]c(CSc2nnc(-c3ccc(OC)cc3)o2)c(C(=O)OCC)c1C | 609 | 1.4% (inactive) | -12.6% (inactive) | 124 | -39.2% (inactive) | 119 | -0.304 (inactive) | -5.8e-05 (inactive) | 0.00625 (inactive) | 7.64% (inactive) | 24.1% (inactive)
7 | O=C(O)C1C2C=CC(C3CC23)C1C(=O)NCCc1ccccc1 (stereo unspecified) | 494 | -7.5% (inactive) | 19.2% (inactive) | 54 | -50% (inactive) | 104 | -0.467 (inactive) | -3.5e-05 (inactive) | 0.00628 (inactive) | -3.61% (inactive) | 11.6% (inactive)
8 | COc1ccc(Cl)cc1S(=O)(=O)n1cnc2ccccc21 | 725 | -4.8% (inactive) | -5.8% (inactive) | 92.3 | -42.3% (inactive) | 104 | -0.403 (inactive) | 9.7e-06 (inactive) | 0.00504 (inactive) | 19.3% (inactive) | 31.3% (inactive)
9 | O=C(Nc1nnc(N2CCCCCC2)s1)c1cc(-c2ccc(Br)cc2)on1 | 890 | 1.2% (inactive) | 5.2% (inactive) | 85.6 | -76.6% (inactive) | 120 | -0.612 (inactive) | -2.8e-06 (inactive) | 0.00651 (inactive) | 5.43% (inactive) | 23.2% (inactive)
10 | CCOc1ccc(-c2nc(C#N)c(NCc3ccc4c(c3)OCO4)o2)cc1 | 801 | 1.8% (inactive) | -13.1% (inactive) | 93.8 | -56.3% (inactive) | 120 | -0.581 (inactive) | -4.4e-05 (inactive) | 0.00619 (inactive) | -4.94% (inactive) | -18.3% (inactive)
11 | c1ccc(Nc2ccccc2Nc2ccccn2)nc1 | 306 | 4.4% (inactive) | 21.6% (inactive) | 88.1 | 8.5% (inactive) | 90.5 | -0.379 (inactive) | -5.3e-06 (inactive) | 0.00758 (inactive) | 13% (inactive) | 25% (inactive)
12 | COc1ccc(CNCC(=O)Nc2cc(C)nn2-c2nc(C)cc(C)n2)cc1OC | 431 | 6.7% (inactive) | -0.4% (inactive) | 104 | -481% (inactive) | 152 | -0.497 (inactive) | -2.4e-05 (inactive) | 0.00701 (inactive) | 21.1% (inactive) | 32.1% (inactive)
13 | Cc1ccccc1Nc1nc(N)nc(CSCc2c(C)noc2C)n1 | 347 | -15.8% (inactive) | -2.4% (inactive) | 93.8 | -16.2% (inactive) | 117 | -0.361 (inactive) | -5.1e-05 (inactive) | 0.00597 (inactive) | -21.3% (inactive) | -33.2% (inactive)
14 | CC1(C)CC(=O)c2cnc(NC(=O)CCc3ccccc3)nc2C1 | 608 | -15.9% (inactive) | -15.3% (inactive) | 112 | -24.7% (inactive) | 119 | -0.365 (inactive) | 9.1e-06 (inactive) | 0.00293 (inactive) | 14.3% (inactive) | 33% (inactive)
15 | Cc1ccc(-c2noc(COc3ccccc3C)n2)cc1 | 607 | -7.8% (inactive) | 12.3% (inactive) | 110 | 35.1% (inactive) | 129 | -0.484 (inactive) | 1.6e-05 (inactive) | 0.0049 (inactive) | -24.5% (inactive) | -88.2% (inactive)
16 | CC(=O)c1n[nH]nc1NC(=O)c1ccccc1 | 574 | -25.8% (inactive) | -6.9% (inactive) | 100 | -46.6% (inactive) | 119 | -0.525 (inactive) | -2.5e-05 (inactive) | 0.00678 (inactive) | 4.32% (inactive) | -46% (inactive)
17 | N#Cc1nc(-c2ccco2)oc1NCCc1ccccc1 | 686 | -7.5% (inactive) | -10.1% (inactive) | 88.8 | -3% (inactive) | 107 | -0.463 (inactive) | -4.3e-05 (inactive) | 0.0039 (inactive) | -33.8% (inactive) | -56.1% (inactive)
18 | C=CCOc1ccc(/C(CC)=N/O)c(OC)c1 | 387 | 15.3% (inactive) | -5.5% (inactive) | 54.4 | -29.6% (inactive) | 117 | -0.442 (inactive) | -3.1e-05 (inactive) | 0.00515 (inactive) | -7.92% (inactive) | 0.412% (inactive)
19 | Cc1ccnc(NC(=O)C2CCC(CNc3c(N4CCCC4)c(=O)c3=O)CC2)c1 (stereo unspecified) | 544 | 4.4% (inactive) | -2.5% (inactive) | 113 | -31.3% (inactive) | 98.8 | -0.598 (inactive) | -2.9e-05 (inactive) | 0.00671 (inactive) | 4.3% (inactive) | 18.4% (inactive)
20 | CCOC(=O)c1cc2c(=O)n3cccc(C)c3nc2n(CCOC)c1=NC(=O)c1ccncc1 | 397 | -0.2% (inactive) | -15.8% (inactive) | 100 | -4.6% (inactive) | 96.5 | -0.346 (inactive) | -4.3e-05 (inactive) | 0.00713 (inactive) | 16.8% (inactive) | 12.5% (inactive)
21 | CC1Cc2ccccc2N1S(=O)(=O)c1cccc(C(=O)OCC(=O)NC2CCS(=O)(=O)C2)c1 (stereo unspecified) | 657 | 0.7% (inactive) | 6.3% (inactive) | 103 | -92% (inactive) | 112 | -0.625 (inactive) | -4.3e-05 (inactive) | 0.00343 (inactive) | 20.6% (inactive) | 29.8% (inactive)
22 | NC(=O)C1CCN(C(=S)c2cccs2)CC1 | 759 | 3.9% (inactive) | 12.1% (inactive) | 105 | -69.5% (inactive) | 107 | -0.49 (inactive) | -1.4e-06 (inactive) | 0.00525 (inactive) | 19.1% (inactive) | 30.8% (inactive)
23 | O=C(CCC1COc2ccccc2O1)NCC1COc2ccccc2O1 (stereo unspecified) | 568 | 2.4% (inactive) | -5.5% (inactive) | 117 | -72.2% (inactive) | 85.5 | -0.499 (inactive) | -2.5e-05 (inactive) | 0.0058 (inactive) | 13.4% (inactive) | 19.2% (inactive)
24 | CN(C)c1oc(-c2ccccc2Cl)nc1C#N | 302 | 4.3% (inactive) | -4.3% (inactive) | 90.7 | 6% (inactive) | 109 | -0.433 (inactive) | -0.000102 (inactive) | 0.00458 (inactive) | 6.71% (inactive) | -0.158% (inactive)
25 | O=C(O)Cn1nc2ccccc2n1 | 396 | 5% (inactive) | 10.5% (inactive) | 100 | -55.1% (inactive) | 98.8 | -0.4 (inactive) | 1.5e-05 (inactive) | 0.00551 (inactive) | 14.6% (inactive) | 11.8% (inactive)
26 | COc1ccc(C2CC(c3ccco3)n3ncnc3N2)cc1 (stereo unspecified) | 458 | 6% (inactive) | -19.3% (inactive) | 59.7 | -21.1% (inactive) | 96.4 | -0.4 (inactive) | -6.8e-05 (inactive) | 0.00517 (inactive) | 9.66% (inactive) | 39.2% (inactive)

From PubChem BioAssay
